Experimental data reported in the supplement of paper PMC12645437, “Orthogonal IMiD-Degron Pairs Induce Selective Protein Degradation in Cells” (ACS Chemical Biology, 2025).
In all, about 8,300 sequences were measured (“log2 fold change of degron read counts, EGFP-low vs EGFP+ sorted cells (limma voom), compound-induced degradation”: median about -1.1, highest 2% from about 3.2 on). This is one part of a sample in which the highest values are shown more often than they occur.

Molecular target: T1, CRBN, Q96SW2
T1 chain: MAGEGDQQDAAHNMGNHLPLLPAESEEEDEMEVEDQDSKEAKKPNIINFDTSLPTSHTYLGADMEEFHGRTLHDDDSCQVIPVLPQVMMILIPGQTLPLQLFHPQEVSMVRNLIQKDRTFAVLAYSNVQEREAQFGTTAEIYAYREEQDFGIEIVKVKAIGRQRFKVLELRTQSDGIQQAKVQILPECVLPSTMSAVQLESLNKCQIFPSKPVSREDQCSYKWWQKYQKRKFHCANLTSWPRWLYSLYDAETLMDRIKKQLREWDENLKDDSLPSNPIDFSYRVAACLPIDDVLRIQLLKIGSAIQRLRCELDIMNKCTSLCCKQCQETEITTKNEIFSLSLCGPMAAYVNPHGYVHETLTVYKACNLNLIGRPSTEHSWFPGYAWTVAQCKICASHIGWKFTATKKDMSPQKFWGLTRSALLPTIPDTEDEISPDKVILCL
Assay: log2 fold change of degron read counts, EGFP-low vs EGFP+ sorted cells (limma voom), compound-induced degradation; higher = more compound-induced degradation of the degron-EGFP fusion; degrons are variants of IKZF1/3 zinc finger 2; compound dose not given here
Settings: Jurkat, 18 h

[1] = compound: compound 19 (5-tert-butyl-thalidomide)
[2] = compound: compound 22 (5-morpholino-thalidomide)
[3] = compound: compound 33 (diphenyl IMiD analogue)
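Further: pooled lentiviral library of zinc finger degron-EGFP fusions in mCherry-positive Jurkat cells, FACS-sorted after compound exposure, with degron abundance counted by next-generation sequencing.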

Sequence: FRCEICGRIFTQKGNLLRHIKL [46F_47R_49E_50I_52G_53R_54I_55F_67L_, Q9UKT9]
- log2 fold change of degron read counts [1]: -2.12
- log2 fold change of degron read counts [2]: -2.31
- log2 fold change of degron read counts [3]: -0.593
- log2 fold change of degron read counts (compound: thalidomide): -0.94

Sequence: FSCNQCGAVFTQKGNLLRHIKL [46F_47S_49N_50Q_52G_53A_54V_55F_67L_, Q9UKT9]
- log2 fold change of degron read counts [1]: -1.79
- log2 fold change of degron read counts [2]: -1.84
- log2 fold change of degron read counts [3]: -0.0126
- log2 fold change of degron read counts (compound: thalidomide): -1.8

Sequence: FSCEVCGAKFTQKGNLLRHIKL [46F_47S_49E_50V_52G_53A_54K_55F_67L_, Q9UKT9]
- log2 fold change of degron read counts [1]: 3.08
- log2 fold change of degron read counts [2]: 1.75
- log2 fold change of degron read counts [3]: -0.985
- log2 fold change of degron read counts (compound: thalidomide): 1.45

Sequence: FLCEVCGAKFTQKGNLLRHIKL [46F_47L_49E_50V_52G_53A_54K_55F_67L_, Q9UKT9]
- log2 fold change of degron read counts [1]: 0.27
- log2 fold change of degron read counts [2]: -1.55
- log2 fold change of degron read counts [3]: -0.283
- log2 fold change of degron read counts (compound: thalidomide): 1.49

Sequence: FACEVCGAKFTQKGNLLRHIKL [46F_47A_49E_50V_52G_53A_54K_55F_67L_, Q9UKT9]
- log2 fold change of degron read counts [1]: 3.92
- log2 fold change of degron read counts [2]: 2.02
- log2 fold change of degron read counts [3]: -1.57
- log2 fold change of degron read counts (compound: thalidomide): 0.889

Sequence: FECEVCGAKFTQKGNLLRHIKL [46F_47E_49E_50V_52G_53A_54K_55F_67L_, Q9UKT9]
- log2 fold change of degron read counts [1]: 0.451
- log2 fold change of degron read counts [2]: -1.55
- log2 fold change of degron read counts [3]: -0.965
- log2 fold change of degron read counts (compound: thalidomide): 2.59

Sequence: FQCEVCGAKFTQKGNLLRHIKL [46F_47Q_49E_50V_52G_53A_54K_55F_67L_, Q9UKT9]
- log2 fold change of degron read counts [1]: 0.414
- log2 fold change of degron read counts [2]: 2.98
- log2 fold change of degron read counts [3]: 0.135
- log2 fold change of degron read counts (compound: thalidomide): 3.4

Sequence: FGCEVCGAKFTQKGNLLRHIKL [46F_47G_49E_50V_52G_53A_54K_55F_67L_, Q9UKT9]
- log2 fold change of degron read counts [1]: 3.69
- log2 fold change of degron read counts [2]: 1.3
- log2 fold change of degron read counts [3]: -1.12
- log2 fold change of degron read counts (compound: thalidomide): 1.16

Sequence: FKCEVCGAKFTQKGNLLRHIKL [46F_47K_49E_50V_52G_53A_54K_55F_67L_, Q9UKT9]
- log2 fold change of degron read counts [1]: -1.41
- log2 fold change of degron read counts [2]: -3.28
- log2 fold change of degron read counts [3]: -3.54
- log2 fold change of degron read counts (compound: thalidomide): -1.57

Sequence: FICEVCGAKFTQKGNLLRHIKL [46F_47I_49E_50V_52G_53A_54K_55F_67L_, Q9UKT9]
- log2 fold change of degron read counts [1]: -0.59
- log2 fold change of degron read counts [2]: 2.35
- log2 fold change of degron read counts [3]: 0.972
- log2 fold change of degron read counts (compound: thalidomide): 2.68

Sequence: FRCEVCGAKFTQKGNLLRHIKL [46F_47R_49E_50V_52G_53A_54K_55F_67L_, Q9UKT9]
- log2 fold change of degron read counts [1]: -0.518
- log2 fold change of degron read counts [2]: -0.4
- log2 fold change of degron read counts [3]: 0.471
- log2 fold change of degron read counts (compound: thalidomide): 1.09

Sequence: FDCEVCGAKFTQKGNLLRHIKL [46F_47D_49E_50V_52G_53A_54K_55F_67L_, Q9UKT9]
- log2 fold change of degron read counts [1]: 1.57
- log2 fold change of degron read counts [2]: -0.744
- log2 fold change of degron read counts [3]: -2.09
- log2 fold change of degron read counts (compound: thalidomide): 0.993

Sequence: FMCEVCGAKFTQKGNLLRHIKL [46F_47M_49E_50V_52G_53A_54K_55F_67L_, Q9UKT9]
- log2 fold change of degron read counts [1]: 0.0707
- log2 fold change of degron read counts [2]: -0.168
- log2 fold change of degron read counts [3]: 0.454
- log2 fold change of degron read counts (compound: thalidomide): 0.604

Sequence: FWCEVCGAKFTQKGNLLRHIKL [46F_47W_49E_50V_52G_53A_54K_55F_67L_, Q9UKT9]
- log2 fold change of degron read counts [1]: 3.74
- log2 fold change of degron read counts [2]: 3.86
- log2 fold change of degron read counts [3]: 1.64
- log2 fold change of degron read counts (compound: thalidomide): 1.54

Sequence: FYCPQCGAHFTQKGNLLRHIKL [46F_47Y_49P_50Q_52G_53A_54H_55F_67L_, Q9UKT9]
- log2 fold change of degron read counts [1]: 0.451
- log2 fold change of degron read counts [2]: 1.45
- log2 fold change of degron read counts [3]: 1.13
- log2 fold change of degron read counts (compound: thalidomide): -0.932

Sequence: FFCPQCGAEFTQKGNLLRHIKL [46F_47F_49P_50Q_52G_53A_54E_55F_67L_, Q9UKT9]
- log2 fold change of degron read counts [1]: -0.388
- log2 fold change of degron read counts [2]: -1.02
- log2 fold change of degron read counts [3]: -0.943
- log2 fold change of degron read counts (compound: thalidomide): -1.93

Sequence: FMCPQCGAEFTQKGNLLRHIKL [46F_47M_49P_50Q_52G_53A_54E_55F_67L_, Q9UKT9]
- log2 fold change of degron read counts [1]: -2.82
- log2 fold change of degron read counts [2]: -2.55
- log2 fold change of degron read counts [3]: 0.714
- log2 fold change of degron read counts (compound: thalidomide): -1.49

Sequence: FACEICGHVFTQKGNLLRHIKL [46F_47A_49E_50I_52G_53H_54V_55F_67L_, Q9UKT9]
- log2 fold change of degron read counts [1]: -2.8
- log2 fold change of degron read counts [2]: -3.22
- log2 fold change of degron read counts [3]: -3.16
- log2 fold change of degron read counts (compound: thalidomide): -2.72

Sequence: FKCPVCGAYFTQKGNLLRHIKL [46F_47K_49P_50V_52G_53A_54Y_55F_67L_, Q9UKT9]
- log2 fold change of degron read counts [1]: -2.09
- log2 fold change of degron read counts [2]: -2.57
- log2 fold change of degron read counts [3]: -2.35
- log2 fold change of degron read counts (compound: thalidomide): -1.29

Sequence: FDCDVCGADFTQKGNLLRHIKL [46F_47D_49D_50V_52G_53A_54D_55F_67L_, Q9UKT9]
- log2 fold change of degron read counts [1]: -3.06
- log2 fold change of degron read counts [2]: -3.05
- log2 fold change of degron read counts [3]: -2.88
- log2 fold change of degron read counts (compound: thalidomide): -2.92

Sequence: FGCDVCGAVFTQKGNLLRHIKL [46F_47G_49D_50V_52G_53A_54V_55F_67L_, Q9UKT9]
- log2 fold change of degron read counts [1]: -0.0514
- log2 fold change of degron read counts [2]: -0.272
- log2 fold change of degron read counts [3]: 0.863
- log2 fold change of degron read counts (compound: thalidomide): -1.24

Sequence: FICNQCGADFTQKGNLLRHIKL [46F_47I_49N_50Q_52G_53A_54D_55F_67L_, Q9UKT9]
- log2 fold change of degron read counts [1]: -3.68
- log2 fold change of degron read counts [2]: -3.02
- log2 fold change of degron read counts [3]: -3.36
- log2 fold change of degron read counts (compound: thalidomide): -3.07

Sequence: FNCEVCGAKFTQKGNLLRHIKL [46F_47N_49E_50V_52G_53A_54K_55F_67L_, Q9UKT9]
- log2 fold change of degron read counts [1]: 1.99
- log2 fold change of degron read counts [2]: 0.318
- log2 fold change of degron read counts [3]: -2.12
- log2 fold change of degron read counts (compound: thalidomide): 0.139

Sequence: FVCEVCGAKFTQKGNLLRHIKL [46F_47V_49E_50V_52G_53A_54K_55F_67L_, Q9UKT9]
- log2 fold change of degron read counts [1]: 0.611
- log2 fold change of degron read counts [2]: 1.89
- log2 fold change of degron read counts [3]: 0.0419
- log2 fold change of degron read counts (compound: thalidomide): 2.73

Sequence: FFCEVCGAKFTQKGNLLRHIKL [46F_47F_49E_50V_52G_53A_54K_55F_67L_, Q9UKT9]
- log2 fold change of degron read counts [1]: 3.53
- log2 fold change of degron read counts [2]: 3.42
- log2 fold change of degron read counts [3]: 1.26
- log2 fold change of degron read counts (compound: thalidomide): 1.64

Sequence: FYCEVCGAKFTQKGNLLRHIKL [46F_47Y_49E_50V_52G_53A_54K_55F_67L_, Q9UKT9]
- log2 fold change of degron read counts [1]: 3.48
- log2 fold change of degron read counts [2]: 3.66
- log2 fold change of degron read counts [3]: 1.65
- log2 fold change of degron read counts (compound: thalidomide): 1.54

Sequence: FHCEVCGAKFTQKGNLLRHIKL [46F_47H_49E_50V_52G_53A_54K_55F_67L_, Q9UKT9]
- log2 fold change of degron read counts [1]: 2.92
- log2 fold change of degron read counts [2]: 1.93
- log2 fold change of degron read counts [3]: -0.596
- log2 fold change of degron read counts (compound: thalidomide): 0.387

Sequence: FCCEVCGAKFTQKGNLLRHIKL [46F_47C_49E_50V_52G_53A_54K_55F_67L_, Q9UKT9]
- log2 fold change of degron read counts [1]: 3.23
- log2 fold change of degron read counts [2]: 2.43
- log2 fold change of degron read counts [3]: -0.571
- log2 fold change of degron read counts (compound: thalidomide): 2.71
